DT40 TDP1 no CPT = qHTS for Inhibitors of human tyrosyl-DNA phosphodiesterase 1 (TDP1): qHTS in cells in absence of CPT | Potency, µM (titrated, usually from 46.2 µM), actives largely listed as inhibitors | actives 15% (n = 420,000) | DT40 Tdp1-/- hTDP1 cells, no CPT, ATP luminescence, 48 h | AID 686978, 2013; note: nearly all actives have a fitted effect of over 55% in size
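Readout: luminescence from CellTiter-Glo after 30 min in the dark at RT. Cells: DT40 Tdp1-/- with stable hTDP1, 400/well. Exposure: compounds alone, ≥48 hr, 37 °C.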
DT40 TDP1 CPT = qHTS for Inhibitors of human tyrosyl-DNA phosphodiesterase 1 (TDP1): qHTS in cells in presence of CPT; chicken DT40 Tdp1-/-;hTDP1 cells + 20 nM CPT, ATP luminescence, 48 h; Potency, µM (titrated, usually from 46.2 µM), hits mostly inhibitors; actives 12% (n = 420,000); AID 686979, 2013; note: nearly all actives have a fitted effect of over 55% in size
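Chicken DT40 Tdp1-/- cells stably complemented with human TDP1 were seeded at 400 cells/well in medium containing 20 nM camptothecin, exposed to pin-transferred compounds, and grown at 37 °C for at least 48 hr. Viability was read as ATP luminescence.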
IL1B secr inh = qHTS for Inhibitors of Inflammasome Signaling: IL-1-beta AlphaLISA Primary Screen; THP-1 LPS/ATP IL-1B secretion, AlphaLISA, 16 h; active compounds read low; activity change, % at 57.5 µM; actives 4.7% (n = 360,000); in the data active = activity change below about -50%; inconclusive = mostly about -30% to -49%
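Secreted IL-1B measured by AlphaLISA bead assay after 16 h compound exposure of THP-1 cells; compounds (final up to 57.5 uM) added 1 h before LPS (250 ng/mL) and ATP (1.25 mM) stimulation; lower signal means less secretion.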
HT1080 IDH1KD tx = qHTS for induction of synthetic lethality in tumor cells producing 2HG: qHTS for the HT-1080-IDH1KD cell line; Potency, µM (doses to about 46.1 µM), usual class: cytotoxic; AID 686971, 2013; actives 2% (n = 360,000); HT-1080 IDH1 knockdown viability, ATP luminescence, 48 h
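After a 2 h attachment period, IDH1KD HT-1080 cells took pin-transferred compound for 48 h at 37 °C; ATP-based luminescence after 10 min room-temperature reagent incubation reported viability.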
HT1080NT lethal = qHTS for induction of synthetic lethality in tumor cells producing 2HG: qHTS for the HT-1080-NT fibrosarcoma cell line. Potency, µM (doses to about 46.1 µM), most hits filed as cytotoxic. AID 686970, 2013. actives 1.6% (n = 360,000). HT-1080-NT fibrosarcoma viability, CellTiter-Glo ATP luminescence, 48 h;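 note: NT is the 2HG producing partner of a matched IDH1 knockdown line; nearly all actives have a fitted effect of over 55% in size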
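Compounds were tested in concentration-response format on HT-1080-NT cells for 48 hours at 37 degrees C. Cell viability came from CellTiter-Glo luminescence; curves were classified by r2, response magnitude and activity.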
12-LOX inh = Primary qHTS assay for inhibitors of human arachidonate 12S-lipoxygenase (ALOX12): Round 2; Polyunsaturated fatty acid lipoxygenase ALOX12 (Homo sapiens), P18054; purified 12hLO, xylenol orange hydroperoxide absorbance; Potency, µM (top dose mostly 108 µM), most hits filed as inhibitors; actives 1.1% (n = 580,000); AID 1671190, 2021
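Purified human 12hLO at 150 nM in 25 mM Hepes, 0.01% Triton X-100, pH 7.0, preincubated 15 min at room temperature with compound. Reaction started with 40 uM arachidonic acid, 30 min at room temperature. Hydroperoxide measured by Fe-xylenol orange, 573/405 nm absorbance ratio.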
Numbers stand for hits; ! = a repeat was not active; [ ] = another dose, or the depositor's remark. The entries come from a sample that favours hits as a whole. Unless noted, calls come from the whole dose curve; as a rule, active = well fitted curve in the direction sought with a large enough effect; inconclusive = small, poorly fitted or top-dose-only effect, or another doubt; inactive = no such curve, though single readings can be large; an effect the other way counts as inactive or inconclusive.

Results for N#Cc1cccnc1N1CCN(C(C(=O)NC2CCCC2)c2ccco2)CC1 (stereo unspecified) ?
DT40 TDP1 no CPT: inconclusive; DT40 TDP1 CPT: inactive; IL1B secr inh: inactive; HT1080 IDH1KD tx: inactive; HT1080NT lethal: inactive; 12-LOX inh: inactive

Results for O=C(Nc1cccc(S(=O)(=O)NCc2ccco2)c1)c1cc(-c2ccccc2)nc2ccccc12 ?
DT40 TDP1 no CPT: 23µM; DT40 TDP1 CPT: inconclusive; IL1B secr inh: -88; HT1080 IDH1KD tx: inconclusive; HT1080NT lethal: inactive; 12-LOX inh: inconclusive

Results for O=C(NCCCCc1ccccc1)c1ccc(Br)cc1 ?
DT40 TDP1 no CPT: inconclusive; DT40 TDP1 CPT: inconclusive; IL1B secr inh: inactive; HT1080 IDH1KD tx: inactive; HT1080NT lethal: inactive; 12-LOX inh: inactive

Results for CCCCn1c(-c2ccc(OCC#N)c(OC)c2)nc2c1c(=O)[nH]c(=O)n2CC(C)C ?
12-LOX inh: inactive

What do the screens show for `CC(Cl)C(=O)c1ccc2c(c1)CCN2C(=O)C1CC1` (stereo unspecified)?
DT40 TDP1 no CPT: inconclusive; DT40 TDP1 CPT: inconclusive; IL1B secr inh: -63; HT1080 IDH1KD tx: inactive; HT1080NT lethal: inactive; 12-LOX inh: inactive

How did COc1ccccc1NS(=O)(=O)c1ccc(C)c(C(=O)NC2CCN(Cc3ccccc3)CC2)c1 do in these assays?
DT40 TDP1 no CPT: 16.4µM; DT40 TDP1 CPT: 20.6µM; IL1B secr inh: -57.3; HT1080 IDH1KD tx: inactive; HT1080NT lethal: inactive; 12-LOX inh: inactive

How did COc1cccc(CNC(=O)[C@@H]2C[C@@H](O)CN2C2CCN(C(=O)Cc3ccc(Cl)cc3)CC2)c1 do in these assays?
12-LOX inh: inactive

How did COc1ccccc1C1CN(Cc2ccc(Sc3nncn3C)o2)Cc2ccccc2O1 (stereo unspecified) do in these assays?
DT40 TDP1 no CPT: 16.4µM; DT40 TDP1 CPT: inactive[9.04 µM]; 12-LOX inh: inactive

How did CS(=O)(=O)c1ccc(C(=O)OCC(=O)N2CCCC2)cc1[N+](=O)[O-] do in these assays?
DT40 TDP1 no CPT: 4µM; DT40 TDP1 CPT: 5µM

Results for CCOC(=O)N1CCC(NC(=O)C2CCCN(c3nc4ccccc4o3)C2)CC1 (stereo unspecified) ?
DT40 TDP1 no CPT: inactive; DT40 TDP1 CPT: inactive; IL1B secr inh: inactive; HT1080 IDH1KD tx: inactive; HT1080NT lethal: inactive[9.24 µM]; 12-LOX inh: inactive

What do the screens show for `CNS(=O)(=O)c1ccc(CN2CCCC3(C2)CN(C)C(=O)O3)cc1` (stereo unspecified)?
12-LOX inh: inactive

What do the screens show for `Cc1n[nH]c(C)c1CCCCOc1ccccc1`?
DT40 TDP1 no CPT: inconclusive; DT40 TDP1 CPT: inconclusive; IL1B secr inh: inactive; HT1080 IDH1KD tx: inactive; HT1080NT lethal: inactive; 12-LOX inh: inactive

How did O=C(NCc1ccccc1)C(CCc1ccccc1)n1c(=O)c(-c2cc3ccccc3[nH]2)nc2ccccc21 (stereo unspecified) do in these assays?
DT40 TDP1 no CPT: 9.2µM; DT40 TDP1 CPT: 13µM; IL1B secr inh: inactive; HT1080 IDH1KD tx: inconclusive; HT1080NT lethal: inconclusive; 12-LOX inh: inactive

What do the screens show for `O=C(CCN1CCCC1)c1cccs1`?
DT40 TDP1 no CPT: 1.46µM; DT40 TDP1 CPT: 0.731µM; IL1B secr inh: inactive; HT1080 IDH1KD tx: inactive; HT1080NT lethal: inactive; 12-LOX inh: inactive

How did Cc1ccc2sc(-c3ccccc3)nc2c1 do in these assays?
12-LOX inh: inactive

What do the screens show for `COc1ccc(NC(=O)CN2C(=O)COc3ccc(S(=O)(=O)N4CCOCC4)cc32)cc1Cl`?
DT40 TDP1 no CPT: 18.4µM!; DT40 TDP1 CPT: inconclusive; IL1B secr inh: inconclusive; HT1080 IDH1KD tx: inactive; HT1080NT lethal: inactive; 12-LOX inh: inactive

Screening results as filed in PubChem BioAssay.
